PubChem BioAssay (NCATS)
Several values for one entry are separate records, joined by “and”; a condition that tells them apart may be missing. Equal values may be shown once. Results filed as inconclusive are left out. Activity calls are given as the source filed them. Unless noted, calls follow the shape of the dose curve; as a rule, active = well fitted curve in the direction sought with a large enough effect; inconclusive = small, poorly fitted or top-dose-only effect, or another doubt; inactive = no such curve, though single readings can be large; an effect the other way counts as inactive or inconclusive.

Key:
[1] = qHTS assay for environmental chemicals that activate the Aryl hydrocarbon Receptor (AhR) signaling pathway (AID 651777); conditions: 1A2-DRE human hepatoma cells, luciferase, 24 h; activation: stronger effect = higher value; also: % of control where 0% means no effect; nearly all actives have a fitted effect of over 15% in size
Outline: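 Human hepatoma 1A2-DRE cells stably carrying a DRE/CYP1A2 promoter–luciferase reporter, 1,200 cells/well, exposed to compound 24 hr at 37 C. Luciferase read by One-Glo luminescence after 30 min at room temperature; increased signal marks AhR activation.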

[2] = biological target: Peroxisome proliferator-activated receptor alpha (Homo sapiens) (UniProt Q07869); assay: qHTS assay for small molecule agonists of the peroxisome proliferator-activated receptor alpha (PPARalpha) signaling pathway (AID 651778); conditions: PathHunter PPARalpha complementation, chemiluminescence, 6 h; stronger effect = higher value; also: % of control where 0% means no effect
Outline: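 Cells plated at 2,000/well and held overnight at 37 C, 5% CO2, then compound added by pin tool for 6 hr; after PathHunter detection reagent and 60 min at room temperature, chemiluminescence from enzyme complementation was read.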

[3] = biological target: Nuclear receptor ROR-gamma (Homo sapiens) (UniProt P51449); assay: qHTS assay for small molecule antagonists of the retinoid-related orphan receptor gamma (ROR-gamma) signaling pathway (AID 651802); also: nearly all actives have a fitted effect of over 60% in size; also: potency is read from the fitted curve at half-maximal effect
Outline: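 Doxycycline-induced reporter activity in engineered CHO cells (TET-inducible ROR, RORE-LUC) was measured by luminescence after 16hr compound exposure at 37C.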

[4] = biological target: Tyrosine-protein kinase Yes (Homo sapiens) (UniProt P07947); assay: qHTS for small molecule inhibitors of Yes1 kinase: Primary Screen (AID 686947);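 also: plate controls were DMSO with enzyme for no effect and no-enzyme DMSO wells for full effect; nearly all actives have a fitted effect of over 60% in size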
Outline: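 In this qHTS format, inhibition is expressed relative to DMSO controls with enzyme (maximum) and without enzyme (minimum). The 60 min room-temperature reaction uses 0.1 mM ATP, with ADP detected by luminescence.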

[5] = qHTS for small molecule inhibitors of Yes1 kinase: Counter Assay (AID 686950);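 also: no kinase present so only ADP-Glo detection of a fixed ADP amount is tested; luminescence from ADP-Glo reporting ADP in a fixed ATP and ADP mixture; 0% = DMSO wells with ATP plus ADP and -100% = ATP-only wells without ADP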
Outline: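 Measuring interference with ADP-Glo, the assay ran 60 min at room temperature on an ATP/ADP mix lacking enzyme. Values were normalized to ATP-plus-ADP (maximum) and ATP-only (minimum) DMSO controls.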

[6] = biological target: Arylsulfatase A (Homo sapiens) (UniProt P15289); assay: qHTS screen for enhancers of Arylsulfatase A (ASA1): LOPAC Validation Assay (AID 720538); conditions: outcome: dose series up to 57.5 µM
Outline: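 Enhancer assay in patient-derived MLD fibroblasts carrying ASA-I179S: 48 h compound exposure at 37 C, then 14 h room-temperature pNCS turnover (0.5 mM final) in lysis buffer. Read by fluorescence at 525/598 nm after NaOH stop.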

[7] = qHTS for compounds that reverse cellular toxicity of Amyloid beta (A-beta) peptide in yeast: LOPAC Validation Assay (AID 720559);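 also: plate controls were DMSO for no effect and equimolar ferric chloride plus clioquinol rescue for full effect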
Outline: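 Rescue of A-beta toxicity was scored as yeast growth by 600 nm absorbance after 48 hr at 30 C with compound. Normalization used DMSO (negative) and equimolar ferric chloride plus clioquinol (positive).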

[8] = qHTS for Activators of Parkin Expression: LOPAC Validation Assay (NLuc Reporter) (AID 720572;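 also: 0% = DMSO and 100% = positive control compound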)
Outline: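 Cells harboring the Parkin-promoter coincidence reporter were treated for 24 h at seven concentrations. NLuc output was measured sequentially after the FLuc channel and scaled between DMSO and positive control values.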

[9] = qHTS for Activators of Parkin Expression: LOPAC Validation Assay (FLuc Reporter) (AID 720573;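 also: 0% = DMSO and 100% = positive control compounds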)
Outline: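 FLuc signal from Parkin-promoter coincidence reporter neuronal cells, normalized to DMSO and positive control (100%). Cells (1,500/well) pre-incubated 24 h, then exposed to LOPAC compounds in 7-point dose response for 24 h at 37 C, 5% CO2.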

[10] = qHTS assay for small molecule agonists of the antioxidant response element (ARE) signaling pathway measured by Nrf2-dependant transcriptional activity (AID 720636; active = well fitted curve in the direction sought with a large enough effect in the repeat runs; an effect the other way counts as inactive or inconclusive; also: % of control where 0% means no effect)
Outline: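 ARE-luc HepG2 cells carrying an Nrf2-responsive luciferase reporter, in medium with 1% dialyzed FBS, exposed to compound for 16 hr at 37 C, 5% CO2. Luminescence read 30 min after ONE-Glo addition.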

[11] = qHTS assay for small molecule antagonists of the retinoid-related orphan receptor gamma (ROR-gamma) signaling pathway - cell viability counter screen (AID 720652; active = well fitted curve in the direction sought with a large enough effect in the repeat runs; an effect the other way counts as inactive or inconclusive;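 also: compound exposure lasted 16 hr before ATP read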; also: potency is read from the fitted curve at half-maximal effect)
Outline: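 ATP-based viability readout in the ROR-gamma reporter CHO cells after 16 hr compound exposure under doxycycline induction.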

[12] = qHTS assay for small molecule agonists of the antioxidant response element (ARE) signaling pathway measured by Nrf2-dependant transcriptional activity - cell viability counter screen (AID 720653; active = well fitted curve in the direction sought with a large enough effect in the repeat runs; an effect the other way counts as inactive or inconclusive; also: potency is read from the fitted curve at half-maximal effect; as to max response: % is scaled to controls: 0 for no effect and ±100 for the full control effect); conditions: ARE-bla HepG2 viability, CellTiter-Glo ATP luminescence, 16 h; max response: stronger effect = lower value
Outline: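 ARE-bla HepG2 cells (2,000/well) rested 5 hrs at 37C/5% CO2, then exposed to compounds in DMSO for 16 hrs. Viability was read in the same wells as intracellular ATP by luminescence, 30 min at room temperature after reagent addition.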

[13] = biological target: T1, Hexokinase-4 (Homo sapiens) + Glucokinase regulatory protein (Homo sapiens) (UniProt P35557+Q14397); assay: qHTS assay for inhibitors of recombinant human GCK-GKRP interaction: ADP-Glo assay (AID 743206);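 also: plate controls were DMSO plus enzyme for no effect and no enzyme for full effect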
Outline: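 Pin-transferred compounds meet a 15 nM GST-GCK/15 nM FLAG-GKRP/2 uM S6P mix (dispense concentrations). ATP is then added to 0.4 mM final with 5 mM glucose, and the reaction runs 60 min at room temperature. ADP is quantified luminescently.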

[14] = biological target: T1, Hexokinase-4 (Homo sapiens) + Glucokinase regulatory protein (Homo sapiens); assay: qHTS assay for inhibitors of recombinant human GCK-GKRP interaction: HTRF assay (AID 743207);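 also: 0% = DMSO with GCK present and -100% = DMSO wells lacking GCK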
Outline: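 After 60 min equilibration at room temperature with anti-FLAG XL665 and anti-GST antibodies, FRET ratio (665/615 nm, excitation 320 nm) was read. Proteins: GST-GCK and FLAG-GKRP, each 5 nM, plus 2 uM S6P, pH 7.1 buffer; GCK-free wells define minimum signal.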

[15] = qHTS Assay for Identifying Gametocytocidal Compounds (AID 743244);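 also: % is scaled to controls: 0 for no effect and ±100 for the full control effect; actives lower the fluorescent signal which means gametocytes are killed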; conditions: P. falciparum 3D7 stage III-V gametocytes, alamarBlue, 72 h; max response: stronger effect = lower value
Outline: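 3D7 gametocytes, stages III–V, 20,000/well; cpd 72 h, 37 °C/5% CO2; + alamarBlue 24 h; fluor. Ex 525/Em 598.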

[16] = qHTS assay for cell viability of HEK293 cells (AID 743288); conditions: ATP luminescence (CellTiter-Glo), 18 h; max response: stronger effect = lower value; also: nearly all actives have a fitted effect of over 50% in size; also: potency is read from the fitted curve at half-maximal effect; as to max response: % is scaled to controls: 0 for no effect and ±100 for the full control effect
Outline: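 Readout is luciferase-coupled ATP content (CellTiter-Glo luminescence, 30 min room temperature) as a measure of metabolically competent cells. Parental HEK293 cells were plated 5 h or more before compound addition, then treated 18 h at 37 C.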

[17] = qHTS profiling for inhibitors of Plasmodium falciparum (3D7) proliferation (AID 743322);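 also: infected erythrocytes exposed to compound for 72 h before lysis; 100% = DMSO vehicle wells and 0% = 0.29 µM artemisinin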; conditions: P. falciparum 3D7 proliferation; at 28.7 µM (top of the series)
Outline: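 Parasite DNA was quantified by SYBR Green I fluorescence (ex 485, em 535 nm) after overnight lysis in saponin/Triton buffer at room temperature. Cultures at 0.3% parasitemia and 2.5% hematocrit were first exposed to compound for 72 h at 37 C; signals were normalised to artemisinin (0.29 uM) and vehicle wells.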

[18] = qHTS profiling for inhibitors of Plasmodium falciparum (DD2) proliferation (AID 743323; call rule not given here); conditions: lower = more inhibition; at 28.7 µM (top of the series)
Outline: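 Parasite proliferation measured via DNA-dye fluorescence, as uninfected erythrocytes lack DNA. Cultures at 0.3% parasitemia and 2.5% hematocrit incubated 72 h with compound; signal scaled between vehicle and 0.29 uM artemisinin wells.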

[19] = qHTS profiling for inhibitors of Plasmodium falciparum (HB3) proliferation (AID 743324); conditions: Plasmodium falciparum HB3 blood-stage proliferation; at 28.7 µM (top of the series);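 also: 100% = DMSO vehicle wells and 0% = artemisinin-treated control wells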
Outline: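 SYBR Green fluorescence (485 ex/535 em) of lysed cultures, incubated overnight at room temperature in the dark, quantifies parasite DNA. Infected erythrocytes at 0.3% parasitemia and 2.5% hematocrit were exposed 72 h; values normalized to DMSO and 0.29 uM artemisinin controls.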

[20] = qHTS assay for cell viability of the p53RE-bla HCT-116 cell line (AID 743292); also: % is scaled to controls: 0 for no effect and ±100 for the full control effect; nearly all actives have a fitted effect of over 55% in size
Outline: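 CellSensor p53RE-bla HCT-116 cells (4,000/well) pre-incubated 5 h at 37 C, then exposed to compounds in DMSO for 16 h at 37 C. Viability read as ATP content by CellTiter-Glo luminescence after 30 min at room temperature.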

T1 sequence (P35557 whole entry, looked up): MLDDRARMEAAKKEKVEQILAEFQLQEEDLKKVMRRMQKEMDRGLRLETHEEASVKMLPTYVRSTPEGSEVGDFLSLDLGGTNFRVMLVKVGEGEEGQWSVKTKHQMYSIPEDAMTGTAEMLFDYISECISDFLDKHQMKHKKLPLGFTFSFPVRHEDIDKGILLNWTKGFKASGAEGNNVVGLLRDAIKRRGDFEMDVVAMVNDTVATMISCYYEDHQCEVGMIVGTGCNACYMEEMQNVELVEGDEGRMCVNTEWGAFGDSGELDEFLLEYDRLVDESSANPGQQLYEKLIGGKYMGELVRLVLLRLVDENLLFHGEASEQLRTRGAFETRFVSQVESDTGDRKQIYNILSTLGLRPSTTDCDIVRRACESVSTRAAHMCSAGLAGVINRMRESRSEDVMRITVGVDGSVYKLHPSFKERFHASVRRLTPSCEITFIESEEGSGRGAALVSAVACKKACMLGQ
T1 sequence (Q14397 whole entry, looked up): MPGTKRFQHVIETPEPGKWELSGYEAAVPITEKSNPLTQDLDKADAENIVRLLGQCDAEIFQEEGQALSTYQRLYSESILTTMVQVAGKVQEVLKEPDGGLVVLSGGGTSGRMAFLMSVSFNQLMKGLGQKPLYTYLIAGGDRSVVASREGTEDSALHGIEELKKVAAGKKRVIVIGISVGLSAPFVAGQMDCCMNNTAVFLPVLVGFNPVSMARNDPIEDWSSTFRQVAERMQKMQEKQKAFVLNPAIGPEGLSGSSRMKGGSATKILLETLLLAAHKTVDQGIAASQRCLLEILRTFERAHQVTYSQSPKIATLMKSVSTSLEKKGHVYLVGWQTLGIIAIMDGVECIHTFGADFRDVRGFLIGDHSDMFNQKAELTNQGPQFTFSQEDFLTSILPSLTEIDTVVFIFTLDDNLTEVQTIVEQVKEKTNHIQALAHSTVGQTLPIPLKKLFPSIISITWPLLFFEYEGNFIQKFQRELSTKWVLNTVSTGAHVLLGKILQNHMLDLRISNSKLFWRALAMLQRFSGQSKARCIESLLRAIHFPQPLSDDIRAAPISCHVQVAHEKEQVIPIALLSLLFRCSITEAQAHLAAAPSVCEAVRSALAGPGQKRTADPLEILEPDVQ
Sequence of Arylsulfatase A (Homo sapiens) (P15289 whole entry, looked up): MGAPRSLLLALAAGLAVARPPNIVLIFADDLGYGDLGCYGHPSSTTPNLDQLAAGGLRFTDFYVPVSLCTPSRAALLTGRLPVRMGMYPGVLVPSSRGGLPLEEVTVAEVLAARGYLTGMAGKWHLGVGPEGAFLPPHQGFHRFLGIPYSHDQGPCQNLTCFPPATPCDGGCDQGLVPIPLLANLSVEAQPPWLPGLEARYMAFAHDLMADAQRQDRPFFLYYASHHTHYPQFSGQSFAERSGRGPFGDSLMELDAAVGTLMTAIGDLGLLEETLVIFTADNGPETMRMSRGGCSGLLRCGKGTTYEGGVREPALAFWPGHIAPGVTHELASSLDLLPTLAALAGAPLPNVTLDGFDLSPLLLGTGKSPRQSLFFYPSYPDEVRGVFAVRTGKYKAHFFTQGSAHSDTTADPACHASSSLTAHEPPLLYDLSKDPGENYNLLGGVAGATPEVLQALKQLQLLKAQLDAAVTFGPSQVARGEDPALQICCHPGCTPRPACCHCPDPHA
Sequence of Peroxisome proliferator-activated receptor alpha (Homo sapiens) (Q07869 whole entry, looked up): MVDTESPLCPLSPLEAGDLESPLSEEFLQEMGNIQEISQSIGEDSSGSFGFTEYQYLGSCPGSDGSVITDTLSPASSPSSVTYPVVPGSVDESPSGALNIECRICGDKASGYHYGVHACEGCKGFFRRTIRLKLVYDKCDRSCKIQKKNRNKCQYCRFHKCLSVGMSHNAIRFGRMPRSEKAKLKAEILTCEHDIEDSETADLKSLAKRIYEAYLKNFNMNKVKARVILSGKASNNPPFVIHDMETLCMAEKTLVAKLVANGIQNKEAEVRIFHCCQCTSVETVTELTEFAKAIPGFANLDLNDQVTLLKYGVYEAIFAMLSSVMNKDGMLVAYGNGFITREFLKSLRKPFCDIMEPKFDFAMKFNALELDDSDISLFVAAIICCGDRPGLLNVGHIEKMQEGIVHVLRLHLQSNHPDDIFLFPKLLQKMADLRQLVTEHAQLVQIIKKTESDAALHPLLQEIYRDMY
Sequence of Nuclear receptor ROR-gamma (Homo sapiens) (P51449 whole entry, looked up): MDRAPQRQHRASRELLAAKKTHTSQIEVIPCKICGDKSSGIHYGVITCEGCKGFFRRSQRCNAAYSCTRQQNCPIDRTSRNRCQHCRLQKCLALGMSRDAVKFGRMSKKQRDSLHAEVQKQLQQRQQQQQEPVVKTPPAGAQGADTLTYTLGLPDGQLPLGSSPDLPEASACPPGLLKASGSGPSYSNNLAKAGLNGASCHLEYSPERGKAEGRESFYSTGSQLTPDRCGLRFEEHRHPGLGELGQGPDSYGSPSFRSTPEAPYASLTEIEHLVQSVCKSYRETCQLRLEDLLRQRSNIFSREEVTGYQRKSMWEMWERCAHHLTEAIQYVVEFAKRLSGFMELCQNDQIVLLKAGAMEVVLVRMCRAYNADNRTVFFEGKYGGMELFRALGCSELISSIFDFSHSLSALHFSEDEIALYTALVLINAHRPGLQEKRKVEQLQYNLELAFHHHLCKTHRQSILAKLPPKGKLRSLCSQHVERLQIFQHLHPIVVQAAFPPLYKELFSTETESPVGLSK
Sequence of Tyrosine-protein kinase Yes (Homo sapiens) (P07947 whole entry, looked up): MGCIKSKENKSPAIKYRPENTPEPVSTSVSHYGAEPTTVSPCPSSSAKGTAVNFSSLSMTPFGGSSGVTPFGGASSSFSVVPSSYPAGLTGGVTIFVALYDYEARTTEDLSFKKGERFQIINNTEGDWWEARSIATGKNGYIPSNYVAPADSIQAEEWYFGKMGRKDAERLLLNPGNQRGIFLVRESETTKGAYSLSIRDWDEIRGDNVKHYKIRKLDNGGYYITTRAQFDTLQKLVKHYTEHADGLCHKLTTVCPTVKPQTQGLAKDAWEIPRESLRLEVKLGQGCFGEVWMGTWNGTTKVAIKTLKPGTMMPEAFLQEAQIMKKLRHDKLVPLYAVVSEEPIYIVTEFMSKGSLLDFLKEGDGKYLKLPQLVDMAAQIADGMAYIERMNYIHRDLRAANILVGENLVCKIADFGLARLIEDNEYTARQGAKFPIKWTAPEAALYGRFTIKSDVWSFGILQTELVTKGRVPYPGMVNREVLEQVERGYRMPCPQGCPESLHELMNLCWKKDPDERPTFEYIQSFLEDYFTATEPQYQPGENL

CC1=C(/C=C/C(C)=C/C=C/C(C)=C/C(=O)Nc2ccc(O)cc2)C(C)(C)CCC1
active: Potency [3] 26.6 µM | Potency [11] 26.6 µM | Potency [12] 44.7 µM | Potency [16] 50.1 µM
14.1%: remaining parasite growth % (stronger effect = lower value) [17]
22.9%: activity, percent of control [18]
-0.513%: remaining proliferation (% of control), lower = more inhibition [19]
inactive: activation [1] 4.06% | max response [2] 8.2% | Potency [4] | outcome [5] | outcome [6] | outcome [7] | Potency [8] | Potency [9] | Potency [10] | outcome [13] | outcome [14] | max response [15] -5.25% and -28.8%

CC(=O)O[C@]1(C(C)=O)CC[C@H]2[C@@H]3C=C(Cl)C4=CC(=O)[C@@H]5C[C@@H]5[C@]4(C)[C@H]3CC[C@@]21C
inactive: activation [1] 1.28% and -0.271% | max response [2] 0.54% and -4.74% | outcome [6] | outcome [7] | Potency [8] | Potency [9] | Potency [10] | Potency [11] | max response [12] -29.6% and -20.9% | outcome [13] | outcome [14] | max response [15] 5.83% | max response [16] -22.8% | Potency [20]

CCn1cc(C(=O)O)c(=O)c2ccc(C)nc21
inactive: max response [2] -3.78% and -0.0141% | Potency [3] | outcome [6] | outcome [7] | Potency [8] | Potency [9] | Potency [10] | Potency [11] | max response [12] 11.7% and 3.46% | max response [15] 5.72% and 15.6% | max response [16] 1.7% and -2.87% | Potency [20]
